# Bioassay records from PubChem.
# Shown are actives, neighbours in structure and some others; about 7.9% of the full set was active somewhere.
# HT1080 IDH1KD tx: qHTS for induction of synthetic lethality in tumor cells producing 2HG: qHTS for the HT-1080-IDH1KD cell line; hit rate 2% among 360,000; Potency, µM (top dose mostly 46.1 µM), for the others: at the highest dose activity, negative = toxicity, actives largely listed as cytotoxic; HT-1080 IDH1 knockdown viability, ATP luminescence, 48 h;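 also: 0% = DMSO wells and -100% = cell-free medium wells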
#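 Cytotoxicity counter-line: IDH1KD HT-1080, 48 h, CellTiter-Glo. Curves classed by r2, magnitude and activity.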
# HT1080NT lethal: qHTS for induction of synthetic lethality in tumor cells producing 2HG: qHTS for the HT-1080-NT fibrosarcoma cell line. HT-1080-NT fibrosarcoma viability, CellTiter-Glo ATP luminescence, 48 h. Potency, µM (doses to about 46.1 µM), inactives show top-dose activity, negative = less viability, most hits filed as cytotoxic. hit rate 1.6% among 360,000. AID 686970, 2013;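 also: NT is the 2HG producing partner of a matched IDH1 knockdown line; 0% = DMSO-treated cells and -100% = media-only wells without cells; nearly all actives have a fitted effect of over 55% in size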
#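 Viability by CellTiter-Glo luminescence after 48 h compound exposure at 37C of HT-1080-NT cells (750/well, RPMI, 5% FBS). % activity scaled between DMSO wells and medium-only wells, then curve-fitted and categorized by curve class.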
# MCF10A rereplic: A quantitative high throughput screen for small molecules that induce DNA re-replication in MCF 10a normal breast cells. MCF 10A DNA re-replication, Hoechst nuclear intensity, 48 h. Potency, µM (top dose mostly 46.1 µM), for inactives: at the highest dose activity, positive = re-replication, usual class: activators. hit rate 2.9% among 350,000. AID 624296, 2012; also: % of control where 0% means no effect; nearly all actives have a fitted effect of over 50% in size
# KB-3-1 tox: qHTS assay for MDR1-selective chemotherapeutics: Primary screen using the parental adenocarcinoma cell KB-3-1. KB-3-1 viability, CellTiter-Glo ATP luminescence, 72 h. Potency, µM (titrated, usually from 46.1 µM), hits mostly cytotoxic. hit rate 1.4% among 400,000; also: % is scaled to controls: 0 for no effect and ±100 for the full control effect; nearly all actives have a fitted effect of over 60% in size
#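 Screening of KB-3-1 cells (DMEM, 10% FBS, phenol-red free) ran from lowest to highest compound concentration; after 72 h at 37 °C viability was read luminescently and curves fitted.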
# KB-V1 MDR tox: qHTS assay for MDR1-selective chemotherapeutics: Primary screen using the drug-selected MDR subline cells KB-V1. KB-V1 MDR cells viability, CellTiter-Glo, 72 h. Potency, µM (highest dose often 46.1 µM), most hits filed as cytotoxic. AID 1347076, 2019. hit rate 3.4% among 400,000; also: % is scaled to controls: 0 for no effect and ±100 for the full control effect; nearly all actives have a fitted effect of over 60% in size
#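 KB-V1, DMEM (no phenol red) + 10% FBS; cpd pin-transferred, titration series; 72 h, 37 degrees C; CellTiter-Glo, luminescence. Data normalized, curve-fit.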
# SW480 rereplic: A quantitative high throughput screen for small molecules that induce DNA re-replication in SW480 colon adenocarcinoma cells; AID 624297, 2012; SW480 DNA re-replication, Hoechst DNA content imaging, 48 h; hit rate 1.8% among 340,000; Potency, µM (titrated, usually from 46.1 µM), for inactives: at the top dose re-replication activation, usual class: activators; also: % of control where 0% means no effect; nearly all actives have a fitted effect of over 55% in size
#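 DNA re-replication was detected as more nuclei of elevated Hoechst intensity after 48 hr exposure to compound (23 nL pinned per well of 250 cells).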
# The depositor's hits bear a star; i = inactive; ? = inconclusive; · = no result given; [ ] = remark or other dose. Calls follow the shape of the dose curve; as a rule, active = well fitted curve in the direction sought with a large enough effect; inconclusive = small, poorly fitted or top-dose-only effect, or another doubt; inactive = no such curve, though single readings can be large; an effect the other way counts as inactive or inconclusive. Potency is read from the fitted curve at half-maximal effect.
SMILES,HT1080 IDH1KD tx,HT1080NT lethal,MCF10A rereplic,KB-3-1 tox,KB-V1 MDR tox,SW480 rereplic
O=C1CCCc2c1nc(-c1ccccc1)n2O,-5%,20%,2%,i,i,0%
CC[C@]1(c2cccc(O)c2)CCCCN(C)C1,·,·,-9%[20.6 µM],·,·,-2%[20.6 µM]
CC(=O)Nc1cccc(-c2ccnc3c2CC(C(=O)NCc2ccco2)O3)c1 (stereo unspecified),2.3µM*,?,·,5.8µM*,i,·
O=C(c1cc(C(=O)NCc2ccccc2)c(=O)n(Cc2ccccc2)c1)c1cc(Cl)ccc1O,-24%,-20%,?,?,18µM*,11%
CC(=O)c1cccc(-c2ccnc3c2CC(C(=O)NCCc2ccccc2)O3)c1 (stereo unspecified),?,?,·,2.3µM*,3.3µM*,·
OC[C@H]1O[C@@H](n2cnc3cc(Cl)c(Cl)cc32)[C@H](O)[C@@H]1O,?,?,?,?,i,-10%
CCOC(=O)[C@]12Cc3cc(OC)ccc3[C@H]1N(CCC(=O)OC)C(=O)c1cc(OC)ccc12,?,?,·,5.2µM*,?,·
CCC(C)C1NC(=O)C2CCCN2C(=O)C(CC(C)C)OC(=O)CCNC(=O)C(C)N(C)C(=O)C(C(C)C)N(C)C1=O (stereo unspecified),23µM*,18µM*,?,4.6µM*,i,12µM*
Cc1ccc(N2C(=O)NC(=O)/C(=C/c3ccoc3)C2=O)cc1,4%,8%,-1%,?,i,0%
CCCC12CN3CC(C)(CN(C1)C3c1ccccn1)C2=O (stereo unspecified),·,·,·,i,i,·
O=C(NCCN1CCOCC1)c1ccc(Cl)nc1Cl,-2%,-7%,13%,i,i,-7%
COC(=O)[C@H](Cc1ccccc1)N(Cc1ccccc1)S(=O)(=O)N(Cc1ccccc1)[C@@H](Cc1ccccc1)C(=O)OC,2%,2%,-1%,?,i,-4%[9.22 µM]
Nc1c(C(=O)NCCN2CCOCC2)c2nc3ccccc3nc2n1Cc1ccco1,-12%,-4%,6.5µM*,i,i,8.2µM*
CCOc1ccc(N2C(=O)/C(=C/c3ccco3)C(=O)NC2=S)cc1,-7%,-11%,3%,i,i,?
Cc1ccc(N2C(=O)NC(=O)/C(=C/C=C/c3ccco3)C2=O)cc1,23µM*,?,9.2µM*,?,18µM*,16µM*
CCC12CN3CC(CC)(CN(C1)C3c1c(C)[nH]c(=O)[nH]c1=O)C2=O (stereo unspecified),·,·,·,i,?,·
N#Cc1cccc(NC(=O)c2sc3nc4c(cc3c2N)N2CCC4CC2)c1,·,·,·,i,i,·
COc1ccc(CNCCc2c(C)[nH]c3ccc(OC(F)(F)F)cc23)c(OC)c1,23µM*,21µM*,21µM*,?,7.3µM*,?
O=C1NC(=O)N(c2ccccc2)C(=O)/C1=C\C=C\c1ccccc1,5.2µM*,?,23µM*,?,?,3.3µM*
COc1cccc(-n2c(/C=C/c3cccc(C)c3)nc3ccccc3c2=O)c1,·,·,·,i,i,·
CCC(=Nc1cc(OC)ccc1OC)c1c(O)[nH]c(=O)[nH]c1=O,0%,0%,16%,5.8µM*,2.6µM*,2%
COc1ccc(-c2nc3ccc(C(=O)N4CCC5(CC4)OCCO5)cc3nc2-c2ccc(OC)cc2)cc1,-1%,-11%,?,i,i,23µM*
CC(C)(O)[C@H]1O[C@H]2CC[C@@]3(C)[C@@](O)(CC[C@H]4Cc5c([nH]c6ccccc56)[C@@]43C)C2=CC1=O,?,?,?,i,i,0.73µM*
CCOC(=O)NC(O)C(Cl)(Cl)Cl (stereo unspecified),·,·,-2%,·,·,3%
Cc1cc(OC(=O)CCNC(=O)OC(C)(C)C)c2c3c(c(=O)oc2c1)CCC3,-14%,-12%,21%,i,i,-12%
